# Experimental data: PubChem BioAssay
# Calls of active or inactive are those of the source. Unless noted, how the calls were made is not given here.
# Assays:
# [1] = compounds binding Alexa647 anti-His antibody – biochemical, small-molecule microarray, 635 nm fluorescence, artefact control for SMM control protein annotation, primary screen (AID 1128); conditions: higher = more signal;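 further: score merges feature fluorescence with signal-to-noise for each printed compound spot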
# [2] = tested on: Human papillomavirus type 1a E7 protein (residues 1-88); assay: HPV1a E7 small-molecule binders, primary screen, biochemical, small-molecule microarray, residues 1-88, 635 nm (AID 1129); conditions: small-molecule microarray binding, fluorescence 635 nm; higher = more signal
# [3] = biological target: Focal adhesion kinase 1 (Homo sapiens) (UniProt Q05397); assay: PTK2 protein binding on printed compound slides – biochemical, small-molecule microarray, 635/667 nm fluorescence, BSA, DTT, primary screen (AID 1130); conditions: 635 nm fluorescence, higher = more signal;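 further: composite of spot emission at 667 nm and signal to noise over triplicate slides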
# Chain of Focal adhesion kinase 1 (Homo sapiens) (Q05397 whole entry, looked up): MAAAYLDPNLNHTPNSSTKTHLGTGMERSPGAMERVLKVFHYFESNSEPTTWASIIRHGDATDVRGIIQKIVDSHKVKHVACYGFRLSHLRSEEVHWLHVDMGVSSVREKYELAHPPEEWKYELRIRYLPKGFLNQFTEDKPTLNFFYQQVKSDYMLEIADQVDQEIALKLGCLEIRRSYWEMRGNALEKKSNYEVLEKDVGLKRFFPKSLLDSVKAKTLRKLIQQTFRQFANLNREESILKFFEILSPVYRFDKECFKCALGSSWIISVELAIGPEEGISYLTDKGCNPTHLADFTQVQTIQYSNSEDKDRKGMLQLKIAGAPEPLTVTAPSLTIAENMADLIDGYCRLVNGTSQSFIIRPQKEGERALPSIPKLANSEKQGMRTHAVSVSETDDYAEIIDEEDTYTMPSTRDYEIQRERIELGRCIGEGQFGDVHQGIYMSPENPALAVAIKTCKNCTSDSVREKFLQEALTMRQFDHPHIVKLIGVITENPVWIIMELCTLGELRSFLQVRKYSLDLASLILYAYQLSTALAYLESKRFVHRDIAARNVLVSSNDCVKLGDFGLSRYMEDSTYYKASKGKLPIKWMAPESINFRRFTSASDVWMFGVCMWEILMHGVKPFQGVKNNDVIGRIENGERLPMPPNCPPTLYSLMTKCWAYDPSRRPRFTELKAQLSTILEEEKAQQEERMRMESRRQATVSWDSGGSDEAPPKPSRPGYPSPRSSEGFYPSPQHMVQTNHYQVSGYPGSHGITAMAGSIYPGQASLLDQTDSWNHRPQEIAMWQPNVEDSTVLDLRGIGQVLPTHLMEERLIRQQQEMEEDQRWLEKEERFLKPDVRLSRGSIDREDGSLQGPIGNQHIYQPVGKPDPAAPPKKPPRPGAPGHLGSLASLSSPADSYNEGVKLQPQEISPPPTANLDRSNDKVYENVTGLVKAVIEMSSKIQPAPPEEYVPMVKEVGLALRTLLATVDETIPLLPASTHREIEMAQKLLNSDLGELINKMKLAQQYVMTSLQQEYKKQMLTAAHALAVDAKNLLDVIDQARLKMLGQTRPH
# [4] = tested on: Fibrinogen (Alexa647-labelled); assay: Alexa647-fibrinogen binding to printed small molecules – biochemical, small-molecule microarray, 635/667 nm fluorescence, artefact control for SMM control-protein annotation, profiling panel (AID 1131); conditions: fibrinogen-A647 binding fluorescence, higher = more signal;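 further: z-score merges 667 nm fluorescence with per-spot signal-to-noise over triplicate slides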
# [5] = biological target: Follistatin (Homo sapiens) (UniProt P19883); assay: FST protein binding to printed compounds – biochemical, small-molecule microarray, 635/667 nm fluorescence, primary screen (AID 1132); conditions: 635 nm fluorescence, higher = more signal
# Chain of Follistatin (Homo sapiens) (P19883 whole entry, looked up): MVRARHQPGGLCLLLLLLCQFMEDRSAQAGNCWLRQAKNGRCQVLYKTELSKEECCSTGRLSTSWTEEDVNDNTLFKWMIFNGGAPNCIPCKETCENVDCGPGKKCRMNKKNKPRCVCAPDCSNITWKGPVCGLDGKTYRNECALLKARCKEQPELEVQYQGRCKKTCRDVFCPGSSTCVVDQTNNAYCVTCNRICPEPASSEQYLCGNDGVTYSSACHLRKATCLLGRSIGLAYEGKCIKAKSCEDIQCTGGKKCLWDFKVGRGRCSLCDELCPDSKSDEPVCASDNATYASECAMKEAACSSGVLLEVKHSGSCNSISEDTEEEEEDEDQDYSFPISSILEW
# [6] = biological target: Fibroblast growth factor 2 (Homo sapiens) (UniProt P09038); assay: basic fibroblast growth factor binding to printed compounds – biochemical, small-molecule microarray, 635/667 nm fluorescence, primary screen (AID 1133); conditions: FGF2, fluorescence 635/667, higher = more signal
# Chain of Fibroblast growth factor 2 (Homo sapiens) (P09038 whole entry, looked up): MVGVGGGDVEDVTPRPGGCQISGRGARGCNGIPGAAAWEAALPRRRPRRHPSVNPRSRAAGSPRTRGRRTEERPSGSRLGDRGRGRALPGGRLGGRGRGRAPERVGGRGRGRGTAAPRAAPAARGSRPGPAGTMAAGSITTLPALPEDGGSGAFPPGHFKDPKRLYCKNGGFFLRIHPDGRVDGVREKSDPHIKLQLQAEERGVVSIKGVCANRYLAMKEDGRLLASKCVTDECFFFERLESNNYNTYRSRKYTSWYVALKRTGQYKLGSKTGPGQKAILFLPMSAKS
# [7] = JC-1 mitochondrial potential readout, lung cancer cells – cell-based, A549, JC-1 fluorescence, basal, 24 h, 100 nL, profiling panel (AID 1138); conditions: higher = more signal;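 further: A549 lung adenocarcinoma cells under basal conditions with no added stimulus; test concentration not given here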
# [8] = tested on: Lefty1; assay: Lefty1 protein binding to printed compounds – biochemical, small-molecule microarray, 635/667 nm fluorescence, primary screen (AID 1139); conditions: fluorescence 635/667, higher = more signal
# [9] = tested on: wheat germ agglutinin (Triticum aestivum), Alexa647-labelled; assay: Alexa647-WGA lectin binding to printed small molecules – biochemical, small-molecule microarray, 635/667 nm fluorescence, artefact control for SMM control-protein annotation, profiling panel (AID 1140); conditions: WGA-A647 binding, 635 nm fluorescence, higher = more signal;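 further: score merges 667 nm feature emission with signal to noise over triplicate slides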
# [10] = biological target: Luciferin 4-monooxygenase (Photinus pyralis) (UniProt P08659); assay: inhibition of purified Photinus pyralis luciferase – biochemical, luminescence, purified enzyme, 2006 set, primary screen (AID 1141); conditions: purified firefly luciferase, SteadyGlo luminescence, 30 min; higher = more signal, called active from +8 up or from −8 down;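 further: cell-free assay with purified firefly luciferase at 100 ng per well in PBS; test concentration not given here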
# Chain of Luciferin 4-monooxygenase (Photinus pyralis) (P08659 whole entry, looked up): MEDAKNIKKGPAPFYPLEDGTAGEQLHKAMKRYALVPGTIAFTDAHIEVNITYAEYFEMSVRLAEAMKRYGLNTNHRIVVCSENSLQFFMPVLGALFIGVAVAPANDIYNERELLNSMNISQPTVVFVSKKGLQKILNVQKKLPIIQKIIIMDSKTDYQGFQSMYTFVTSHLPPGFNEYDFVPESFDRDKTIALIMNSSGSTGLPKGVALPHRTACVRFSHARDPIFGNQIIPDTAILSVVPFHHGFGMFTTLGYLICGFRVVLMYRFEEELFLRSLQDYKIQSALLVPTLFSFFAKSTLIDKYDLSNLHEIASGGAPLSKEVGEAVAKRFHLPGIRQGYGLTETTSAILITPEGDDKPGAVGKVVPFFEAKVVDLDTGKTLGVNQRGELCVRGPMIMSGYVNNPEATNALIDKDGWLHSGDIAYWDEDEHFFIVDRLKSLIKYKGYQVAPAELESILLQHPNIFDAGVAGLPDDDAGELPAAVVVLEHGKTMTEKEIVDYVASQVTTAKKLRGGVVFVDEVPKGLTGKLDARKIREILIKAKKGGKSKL
# [11] = tested on: Wnt5a (protein binding on small-molecule microarray); assay: small molecules binding Wnt5a protein – biophysical, small-molecule microarray, 635/667 nm fluorescence, primary screen (AID 1142); conditions: 635 nm fluorescence, higher = more signal;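 further: fluorescence read at 667 nm with signal to noise per printed feature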
# [12] = ATP-based viability of Huh7 replicon cells – cell-based, CellTiter-Glo luminescence, basal, 48 h, cytotoxicity control for HCV replication inhibitor project, primary screen (AID 1143); conditions: higher = more signal, called active from +8 up or from −8 down;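 further: Huh7 hepatoma cells carrying a hepatitis C replication reporter with no stimulus; test concentration not given here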
# [13] = Pseudomonas biofilm growth suppression – PAO1 strain, BacTiter-Glo luminescence, LB-PBS, primary screen (AID 1144); conditions: P. aeruginosa PAO1 biofilm, 12 h, higher = more signal
# [14] = basal CRE-LacZ reporter activity in PC12 – cell-based, unstimulated, primary screen (AID 1145); conditions: no forskolin, luminescence, 4.5 h, higher = more signal, called active from +8 up or from −8 down
# [15] = forskolin-driven CRE-LacZ activity in PC12 – cell-based, CRE-LacZ reporter, forskolin-stimulated, primary screen (AID 1146); conditions: luminescence, 4.5 h, higher = more signal, called active from +8 up or from −8 down;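 further: PC12 cells with 6xCRE LacZ reporter stimulated by forskolin 10 µM; beta-galactosidase reporter signal reflecting CREB driven transcription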
# [16] = biological target: Streptavidin (Streptomyces avidinii) (UniProt P22629); assay: compounds binding control protein streptavidin – biophysical, small-molecule microarray, 635/667 nm fluorescence, artefact control for SMM compound annotation, primary screen (AID 1147); conditions: higher = more signal;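 further: signal reflects streptavidin binding to arrayed compounds as a control protein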
# Chain of Streptavidin (Streptomyces avidinii) (P22629 whole entry, looked up): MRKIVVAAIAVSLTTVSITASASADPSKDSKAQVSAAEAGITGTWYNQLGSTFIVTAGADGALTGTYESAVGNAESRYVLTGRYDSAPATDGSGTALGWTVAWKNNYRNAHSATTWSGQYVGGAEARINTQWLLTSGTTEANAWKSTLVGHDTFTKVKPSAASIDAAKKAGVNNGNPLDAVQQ
# [17] = probe aInhba binding on compound microarray – biochemical, small-molecule microarray, 635/667 nm fluorescence, primary screen (AID 1148); conditions: higher = more signal;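 further: score merges 667nm spot fluorescence with signal-to-noise for antibody binding to printed compounds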
# [18] = biological target: Torsin-1A (Homo sapiens) (UniProt O14656); assay: TOR1A wild-type binding on microarray – cell lysate, small-molecule microarray, lysate, 635/667 nm, primary screen (AID 1149); conditions: COS7 hTOR1A-WT lysate, 635 nm fluorescence, higher = more signal
# Chain of Torsin-1A (Homo sapiens) (O14656 whole entry, looked up): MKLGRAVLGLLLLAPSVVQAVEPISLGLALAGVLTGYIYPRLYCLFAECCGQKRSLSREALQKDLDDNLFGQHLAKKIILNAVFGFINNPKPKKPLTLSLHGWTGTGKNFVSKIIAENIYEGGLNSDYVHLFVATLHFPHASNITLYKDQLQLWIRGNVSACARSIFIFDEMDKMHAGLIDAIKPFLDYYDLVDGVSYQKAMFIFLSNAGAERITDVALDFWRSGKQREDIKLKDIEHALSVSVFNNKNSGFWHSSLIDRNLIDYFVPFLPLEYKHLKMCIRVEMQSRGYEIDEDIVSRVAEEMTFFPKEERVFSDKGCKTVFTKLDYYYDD
# [19] = biological target: Torsin-1A (Homo sapiens) (UniProt O14656); assay: torsin A mutant lysate binding on microarrays – cell lysate, small-molecule microarray, COS7 lysate, 635/667 nm fluorescence, primary screen (AID 1150); conditions: COS7 hTOR1A mutant lysate, 635 nm fluorescence, higher = more signal;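 further: score pools 667 nm emission and signal to noise measuring lysate protein binding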
# [20] = tested on: Sonic hedgehog protein (Shh); assay: Sonic hedgehog microarray binding compounds – biochemical, small-molecule microarray, 635/667 nm fluorescence, primary screen (AID 1151); conditions: 635 nm fluorescence, higher = more signal;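 further: Shh protein binding to compounds spotted on small-molecule microarray slides; score combines spot fluorescence intensity with signal-to-noise across triplicate slides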
SMILES,composite z-score [1],composite z-score [2],composite z-score [3],composite z-score [4],composite z-score [5],composite z-score [6],z-score [7],composite z-score [8],composite z-score [9],z-score [10],composite z-score [11],z-score [12],z-score [13],z-score [14],z-score [15],composite z-score [16],composite z-score [17],composite z-score [18],composite z-score [19],composite z-score [20]
CC(=O)Nc1cc(Br)ccc1C(=O)O,0.0952,0.747,-0.0817,0.805,0.0564,-0.129,0.204,-0.0658,0.625,-0.592 (inactive),-0.129,0.0092 (inactive),0.307 (inactive),-0.141 (inactive),0.151 (inactive),0.254,0.0658,1.46,0.0517,-0.402
COCCOC(=O)N1C(=O)[C@@]2(c3cc(C#CCCO)ccc31)[C@H](c1ccccc1OCCO)N1[C@H](c3ccccc3)[C@H](c3ccccc3)OC(=O)[C@H]1[C@@H]2C(=O)N1CCN(c2ncccn2)CC1,1.64,1.21,0.714,0.807,1.32,0.819,-0.835,1.38,0.789,-0.198 (inactive),0.544,-1.01 (inactive),0.566 (inactive),-0.329 (inactive),1.99 (inactive),1.41,0.262,0.0623,0.835,1.37
CCCN1C(=O)[C@]2(COC(c3ccc(OCCCO)cc3)=N2)Cc2ccccc21,2.63,1.23,0.473,0.551,1.35,1.26,0.306,-0.222,0.974,-1.66 (inactive),0.526,-1.62 (inactive),0.786 (inactive),0.913 (inactive),-1.39 (inactive),0.0066,0.0756,0.416,0.01,0.184
O=c1oc(-c2ccccc2)nc2cc(Br)ccc12,0.118,0.71,0.704,0.481,0.405,0.671,0.112,0.585,0.466,-9.5 (active),0.147,-0.746 (inactive),0.786 (inactive),0.416 (inactive),0.827 (inactive),0.0708,-0.176,0.641,0.508,0.44
[N-]=[N+]=NCc1ccccc1C[C@]1(C(=O)O)N=C(c2ccc(OCCCO)cc2)O[C@H]1c1ccccc1,1.29,1.13,0.165,0.687,0.0944,0.87,0.0539,-1.43,1.2,0.414 (inactive),0.0352,-0.881 (inactive),-0.556 (inactive),-0.79 (inactive),2.11 (inactive),0.807,0.0566,1.8,1.99,-0.474
O=C(O)[C@@]1(Cc2ccccc2)N=C(c2ccc(OCCCO)cc2)O[C@H]1c1ccccc1,1.31,-0.112,-0.233,0.967,0.572,-0.686,0.593,0.194,0.915,1.16 (inactive),-0.243,-0.637 (inactive),-0.622 (inactive),-0.286 (inactive),-0.215 (inactive),-0.28,0.166,-0.184,1.4,0.422
COc1cccc(C(=O)O[C@H]2CC[C@]3(C)C4=C(CCC3C2(C)C)[C@]2(C)CC[C@H]([C@H](C)CCCC(C)C)[C@@]2(C)CC4)c1 (stereo not given in full),0.0291,0.386,-0.404,-0.133,0.649,0.281,0.434,0.24,0.258,-0.843 (inactive),0.0406,-1 (inactive),-1.11 (inactive),1.21 (inactive),-0.687 (inactive),0.184,-0.157,0.637,0.216,0.425
CC(C)OC(=O)CC(=O)CC(O)c1ccc(C#N)cc1 (stereo not given),0.548,1.14,0.762,1.04,-0.337,-0.581,0.409,-0.783,0.731,0.902 (inactive),-0.0818,-1.68 (inactive),-0.577 (inactive),-0.583 (inactive),-1.27 (inactive),-0.425,0.0816,2.11,2,-0.305
CC(C)C(O)C1C=CC2C(=O)N(c3ccccc3)C(=O)C2N1Nc1ccc(C#N)cc1 (stereo not given),1.68,1.14,0.0162,1.01,0.97,0.598,0.192,-0.265,1.12,-0.555 (inactive),0.612,0.388 (inactive),-0.783 (inactive),0.629 (inactive),0.813 (inactive),0.761,0.388,-0.0618,0.719,0.0011
CC(C)CNC(=O)[C@@H]1c2ccccc2C(=O)N(Cc2cc(C(F)(F)F)cc(C(F)(F)F)c2)[C@H]1c1ccc(CO)cc1,-0.137,-0.569,0.093,-0.419,-0.137,-0.124,0.157,-0.851,0.204,-0.975 (inactive),-0.0674,-1.51 (inactive),0.788 (inactive),-0.0512 (inactive),-1.2 (inactive),-0.674,0.212,-0.395,-0.537,-0.22
